Reference: PubChem BioAssay (NCATS)
Results filed as inconclusive are left out. The source made the active and inactive calls. Calls come from the whole dose curve; as a rule, active = well fitted inhibition curve with a large enough effect; inconclusive = small, poorly fitted or top-dose-only effect; inactive = flat fitted curve, though single readings scatter.

Columns and labels:
Assay in all cases: qHTS profiling for inhibitors of Plasmodium falciparum proliferation (AID 504749); note: nearly all actives have a fitted effect of over 60% in size
Conditions in all cases: P. falciparum in erythrocytes, SYBR Green DNA, 72 h; series mostly up to 28.7 µM
CP211 = tested on: CP211
Outline: (§1)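 P. falciparum-infected erythrocytes (0.3% parasitemia, 2.5% hematocrit final) were exposed to compounds for 72 h at 37 C in 5% CO2, then lysed with SYBR Green buffer overnight at room temperature; parasite DNA fluorescence was normalized to artemisinin and DMSO controls.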

CP237 = tested on: CP237
Outline: as §1

CP238 = tested on: CP238
Outline: as §1

CP247 = tested on: CP247
Outline: as §1

CP250 = tested on: CP250
Outline: as §1

CP256 = tested on: CP256
Outline: as §1

CP260 = tested on: CP260
Outline: as §1

CP262 = tested on: CP262
Outline: as §1

CP265 = tested on: CP265
Outline: as §1

CP266 = tested on: CP266
Outline: as §1

CP286 = tested on: CP286
Outline: as §1

CP297 = tested on: CP297
Outline: as §1

CP305 = tested on: CP305
Outline: as §1

CP315 = tested on: CP315
Outline: as §1

CP217 = tested on: CP217
Outline: as §1

CP252 = tested on: CP252
Outline: as §1

CP268 = tested on: CP268
Outline: as §1

CP269 = tested on: CP269
Outline: as §1

CP291 = tested on: CP291
Outline: as §1

Measured: Potency
Potency is the fitted concentration of half-maximal effect.

CCOc1nc2cccc(C(=O)O)c2n1Cc1ccc(-c2ccccc2-c2nn[nH]n2)cc1
not listed: CP217 | CP252 | CP268 | CP269 | CP291
inactive: all other assays above

CCn1cc(C(=O)O)c(=O)c2cnc(N3CCNCC3)nc21
inactive: all assays above

c1ccc(CN(CC2=NCCN2)c2ccccc2)cc1
inactive: CP211 | CP217 | CP247 | CP252 | CP256 | CP262 | CP266 | CP269 | CP291 | CP315

O=c1cc[nH]c(=S)[nH]1
not listed: CP297
inactive: all other assays above

C#CCN(C)Cc1ccccc1
not listed: CP266 | CP297
inactive: all other assays above

OCCN1CCN(CCCN2c3ccccc3Sc3ccc(Cl)cc32)CC1
active: CP247 2.51 µM | CP252 3.55 µM | CP256 3.98 µM | CP260 3.16 µM | CP265 3.55 µM | CP286 3.16 µM
inactive: CP266

Cc1cc(O)cc2c1O[C@](C)(CCC[C@H](C)CCC[C@H](C)CCCC(C)C)CC2
not listed: CP237
inactive: all other assays above

CNCCC(Oc1ccc(C(F)(F)F)cc1)c1ccccc1 (stereo not given)
active: CP286 10 µM
inactive: CP211 | CP217 | CP237 | CP262 | CP266 | CP297 | CP315

NC(CSCC(=O)O)C(=O)O (stereo not given)
not listed: CP266
inactive: all other assays above

COCCOC(=O)C1=C(C)NC(C)=C(C(=O)OC/C=C/c2ccccc2)C1c1cccc([N+](=O)[O-])c1 (stereo not given)
inactive: CP266
